For some of these results: Results with a measured potency or affinity are listed apart.
What was measured:
Design in all cases: scale not given: direction of the effect not stated beside the values
[1] = molecular target: Protein translocase subunit SecA (Escherichia coli (strain K12)) (UniProt P10408); assay: Assay to Identify E. coli SecA ATPase Inhibitors; format: functional; details: 30 µM
[2] = molecular target: T1, Ubiquitin-activating enzyme e1, putative (Leishmania donovani (strain BPK282A1)) (UniProt E9BSI1); assay: Leishmania donovani Ubiquitin Activating Enzyme (LdE1); format: functional; details: 30 µM
T1 sequence (whole entry): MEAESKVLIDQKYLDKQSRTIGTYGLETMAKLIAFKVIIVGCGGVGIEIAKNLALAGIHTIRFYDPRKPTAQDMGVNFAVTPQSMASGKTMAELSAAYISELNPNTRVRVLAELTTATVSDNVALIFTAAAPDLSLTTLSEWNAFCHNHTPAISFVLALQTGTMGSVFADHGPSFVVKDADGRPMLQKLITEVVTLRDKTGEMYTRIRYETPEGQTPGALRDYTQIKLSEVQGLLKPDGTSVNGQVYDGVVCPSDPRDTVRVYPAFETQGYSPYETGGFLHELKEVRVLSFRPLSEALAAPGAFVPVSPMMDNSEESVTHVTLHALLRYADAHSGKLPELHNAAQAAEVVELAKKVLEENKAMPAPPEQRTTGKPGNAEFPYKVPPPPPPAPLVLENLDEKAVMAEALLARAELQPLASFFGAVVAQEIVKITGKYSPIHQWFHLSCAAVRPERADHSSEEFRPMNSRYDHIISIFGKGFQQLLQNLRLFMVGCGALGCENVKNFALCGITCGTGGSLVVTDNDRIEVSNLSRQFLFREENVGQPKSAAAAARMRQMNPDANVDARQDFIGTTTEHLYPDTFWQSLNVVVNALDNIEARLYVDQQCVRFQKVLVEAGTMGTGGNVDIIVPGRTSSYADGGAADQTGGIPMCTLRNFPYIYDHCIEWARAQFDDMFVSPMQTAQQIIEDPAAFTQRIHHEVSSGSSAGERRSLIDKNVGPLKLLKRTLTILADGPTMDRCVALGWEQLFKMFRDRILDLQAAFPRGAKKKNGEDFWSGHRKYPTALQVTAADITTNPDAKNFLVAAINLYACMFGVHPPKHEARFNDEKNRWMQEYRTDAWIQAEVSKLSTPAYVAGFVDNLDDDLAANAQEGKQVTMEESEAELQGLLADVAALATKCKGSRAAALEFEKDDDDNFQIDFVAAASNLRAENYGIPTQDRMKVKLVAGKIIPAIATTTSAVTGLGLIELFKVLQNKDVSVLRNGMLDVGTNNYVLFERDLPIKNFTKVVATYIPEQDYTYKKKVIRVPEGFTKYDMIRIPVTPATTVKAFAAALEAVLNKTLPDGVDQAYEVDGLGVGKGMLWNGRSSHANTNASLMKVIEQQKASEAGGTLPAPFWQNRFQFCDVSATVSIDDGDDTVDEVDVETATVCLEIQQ

[3] = molecular target: AMP-activated protein kinase, AMPK (Homo sapiens) (UniProt P54646+O43741+P54619+Q9UGJ0+Q9Y478+Q13131+Q9UGI9); assay: AMP-dependent Kinase enzyme assay. An in vitro enzyme assay that detects ADP turnover that is directly proportional to AMPK activity. This uses naive AMPK that is activated during the assay with MK-8722; format: functional; details: 30 µM
[4] = molecular target: Sialic acid-binding Ig-like lectin 9 (Homo sapiens) (UniProt Q9Y336); assay: Hs-Siglec9 ALPHAscreen SOP 20170721; details: 10 µM
Sequence of Sialic acid-binding Ig-like lectin 9 (Homo sapiens) (Q9Y336 whole entry): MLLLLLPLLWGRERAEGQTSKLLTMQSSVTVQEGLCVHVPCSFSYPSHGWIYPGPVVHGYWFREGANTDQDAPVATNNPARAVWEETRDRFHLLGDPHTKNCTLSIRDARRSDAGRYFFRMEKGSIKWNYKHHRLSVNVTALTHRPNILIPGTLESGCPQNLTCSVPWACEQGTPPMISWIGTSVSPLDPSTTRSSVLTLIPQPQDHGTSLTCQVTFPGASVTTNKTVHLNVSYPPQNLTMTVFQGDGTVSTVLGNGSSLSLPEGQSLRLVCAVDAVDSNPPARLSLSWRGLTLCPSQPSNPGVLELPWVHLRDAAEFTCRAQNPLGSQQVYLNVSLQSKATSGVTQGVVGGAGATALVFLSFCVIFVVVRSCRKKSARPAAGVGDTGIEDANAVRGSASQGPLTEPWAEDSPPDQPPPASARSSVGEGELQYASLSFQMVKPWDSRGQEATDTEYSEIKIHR

Trypanosoma cruzi = assay: Trypanosoma cruzi phosphomannomutase and mannose-1-phosphate guanylyltransferase assay; format: functional; details: 10 µM
[5] = molecular target: T2, Arginase-2, mitochondrial (Homo sapiens) (UniProt P78540); assay: in vitro enzyme assay to detect the production of urea directly proportional to the activity of Arginase II; format: functional; details: 33.3 µM; also: in the data most compounds retested in dose-response had high values
T2 sequence (whole entry): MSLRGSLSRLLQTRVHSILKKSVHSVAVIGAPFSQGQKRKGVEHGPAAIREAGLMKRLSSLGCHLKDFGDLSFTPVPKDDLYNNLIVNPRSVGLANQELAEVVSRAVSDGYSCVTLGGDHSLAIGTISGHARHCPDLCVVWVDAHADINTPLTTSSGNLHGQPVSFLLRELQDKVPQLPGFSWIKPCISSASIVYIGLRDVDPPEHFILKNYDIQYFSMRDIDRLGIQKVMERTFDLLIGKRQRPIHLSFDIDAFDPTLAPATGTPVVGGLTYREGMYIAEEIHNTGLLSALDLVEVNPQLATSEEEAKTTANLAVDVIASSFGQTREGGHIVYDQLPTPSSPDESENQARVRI

[6] = molecular target: T3, Proteasome subunit beta (Trypanosoma cruzi) (UniProt O96673); assay: Trypanosoma cruzi proteasome chymotrypsin-like activity (TcProtChymo) assay.; also: in the data most compounds retested in dose-response had high values; format: functional; details: 9.37 µM
T3 sequence (whole entry): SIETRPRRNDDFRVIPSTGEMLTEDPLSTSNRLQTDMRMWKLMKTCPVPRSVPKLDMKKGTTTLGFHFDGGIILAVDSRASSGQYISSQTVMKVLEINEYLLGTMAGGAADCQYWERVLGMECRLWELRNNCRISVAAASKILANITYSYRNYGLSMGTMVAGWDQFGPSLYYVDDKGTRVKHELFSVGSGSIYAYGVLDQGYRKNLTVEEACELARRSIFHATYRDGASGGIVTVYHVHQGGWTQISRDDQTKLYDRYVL

Homo sapiens = species on record: Homo sapiens; assay: To identify inhibition of the IFN signalling (Jak-Stat) pathway via expression of an eGFP reporter gene under the control of an IFN-stimulated response element (ISRE) containing MxA promoter.; format: functional; details: 30 µM
[7] = molecular target: T4, Tyrosyl-tRNA synthetase, putative (Trypanosoma cruzi (strain CL Brener)) (UniProt Q4DSP6); assay: Trypanosoma cruzi tyrosyl tRNA synthetase (TcYRS) _High Tyrosine SOP; format: functional; details: 30 µM; also: in the data most compounds retested in dose-response had high values
T4 sequence (whole entry): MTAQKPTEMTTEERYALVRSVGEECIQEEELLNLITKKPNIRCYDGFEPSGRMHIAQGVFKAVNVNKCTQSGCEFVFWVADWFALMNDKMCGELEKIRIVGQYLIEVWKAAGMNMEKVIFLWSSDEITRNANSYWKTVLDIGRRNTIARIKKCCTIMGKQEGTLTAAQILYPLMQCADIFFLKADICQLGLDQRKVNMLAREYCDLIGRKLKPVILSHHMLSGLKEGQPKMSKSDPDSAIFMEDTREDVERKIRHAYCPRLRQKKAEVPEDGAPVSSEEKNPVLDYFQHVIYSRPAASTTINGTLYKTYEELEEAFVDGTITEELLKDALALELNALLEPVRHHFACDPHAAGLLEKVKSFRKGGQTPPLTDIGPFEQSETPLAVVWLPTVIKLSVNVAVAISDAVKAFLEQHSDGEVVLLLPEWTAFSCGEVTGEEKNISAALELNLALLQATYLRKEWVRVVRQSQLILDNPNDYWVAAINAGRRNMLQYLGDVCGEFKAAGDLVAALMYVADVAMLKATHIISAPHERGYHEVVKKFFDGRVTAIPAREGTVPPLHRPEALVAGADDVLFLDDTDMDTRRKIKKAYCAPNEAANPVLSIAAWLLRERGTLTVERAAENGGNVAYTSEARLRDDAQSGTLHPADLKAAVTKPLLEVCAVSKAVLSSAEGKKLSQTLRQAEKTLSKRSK

[8] = molecular target: T4, Tyrosyl-tRNA synthetase, putative (Trypanosoma cruzi (strain CL Brener)); assay: Trypanosoma cruzi tyrosyl tRNA synthetase (TcYRS) SOP; format: functional; details: 30 µM
[9] = molecular target: Chromo domain-containing protein 1 (Saccharomyces cerevisiae (strain ATCC 204508 / S288c) (Baker's yeast)) (UniProt P32657); assay: ScCHD-1 Enzyme Inhibition Assay; format: functional; details: 30 µM; also: in the data most compounds retested in dose-response had high values
Sequence of Chromo domain-containing protein 1 (Saccharomyces cerevisiae (strain ATCC 204508 / S288c) (Baker's yeast)) (P32657 whole entry, the tested form may be a part): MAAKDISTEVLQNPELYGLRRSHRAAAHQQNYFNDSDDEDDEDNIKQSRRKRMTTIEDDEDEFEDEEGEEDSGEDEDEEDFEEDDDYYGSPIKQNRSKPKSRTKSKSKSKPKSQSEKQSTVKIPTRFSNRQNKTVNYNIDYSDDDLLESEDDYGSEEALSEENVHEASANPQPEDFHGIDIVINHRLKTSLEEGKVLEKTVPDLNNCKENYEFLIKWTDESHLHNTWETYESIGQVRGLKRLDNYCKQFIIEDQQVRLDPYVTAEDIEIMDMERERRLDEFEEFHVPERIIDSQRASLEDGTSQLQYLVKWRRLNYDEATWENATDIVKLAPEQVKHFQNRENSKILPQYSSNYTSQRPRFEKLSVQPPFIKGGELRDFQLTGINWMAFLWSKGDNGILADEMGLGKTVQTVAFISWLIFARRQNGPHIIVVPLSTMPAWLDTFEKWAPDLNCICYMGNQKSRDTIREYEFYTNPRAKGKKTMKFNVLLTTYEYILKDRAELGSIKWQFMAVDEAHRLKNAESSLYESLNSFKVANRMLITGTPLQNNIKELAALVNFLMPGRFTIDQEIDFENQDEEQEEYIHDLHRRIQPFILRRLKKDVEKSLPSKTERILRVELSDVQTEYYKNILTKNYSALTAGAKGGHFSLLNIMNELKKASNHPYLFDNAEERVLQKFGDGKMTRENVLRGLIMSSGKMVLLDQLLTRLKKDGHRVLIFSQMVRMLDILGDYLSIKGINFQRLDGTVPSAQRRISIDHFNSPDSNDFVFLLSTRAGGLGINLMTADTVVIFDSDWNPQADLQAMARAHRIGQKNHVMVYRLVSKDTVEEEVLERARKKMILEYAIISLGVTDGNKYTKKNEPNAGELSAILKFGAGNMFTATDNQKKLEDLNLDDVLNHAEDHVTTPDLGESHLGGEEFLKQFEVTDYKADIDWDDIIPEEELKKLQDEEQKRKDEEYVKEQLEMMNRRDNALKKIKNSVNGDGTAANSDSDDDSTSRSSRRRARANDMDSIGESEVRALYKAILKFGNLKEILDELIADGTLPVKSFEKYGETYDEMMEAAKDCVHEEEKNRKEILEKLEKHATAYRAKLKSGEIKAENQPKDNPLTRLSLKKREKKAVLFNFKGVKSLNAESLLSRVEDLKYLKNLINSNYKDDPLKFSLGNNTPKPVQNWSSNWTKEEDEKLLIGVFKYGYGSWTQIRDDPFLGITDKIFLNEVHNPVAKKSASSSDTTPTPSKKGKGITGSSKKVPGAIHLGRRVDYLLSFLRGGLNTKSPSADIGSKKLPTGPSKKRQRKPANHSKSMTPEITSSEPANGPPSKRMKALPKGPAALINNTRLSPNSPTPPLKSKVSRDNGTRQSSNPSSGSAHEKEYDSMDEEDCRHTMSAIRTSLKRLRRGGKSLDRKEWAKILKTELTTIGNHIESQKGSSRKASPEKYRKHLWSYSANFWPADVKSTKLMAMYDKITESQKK

Sequence of Protein translocase subunit SecA (Escherichia coli (strain K12)) (P10408 whole entry): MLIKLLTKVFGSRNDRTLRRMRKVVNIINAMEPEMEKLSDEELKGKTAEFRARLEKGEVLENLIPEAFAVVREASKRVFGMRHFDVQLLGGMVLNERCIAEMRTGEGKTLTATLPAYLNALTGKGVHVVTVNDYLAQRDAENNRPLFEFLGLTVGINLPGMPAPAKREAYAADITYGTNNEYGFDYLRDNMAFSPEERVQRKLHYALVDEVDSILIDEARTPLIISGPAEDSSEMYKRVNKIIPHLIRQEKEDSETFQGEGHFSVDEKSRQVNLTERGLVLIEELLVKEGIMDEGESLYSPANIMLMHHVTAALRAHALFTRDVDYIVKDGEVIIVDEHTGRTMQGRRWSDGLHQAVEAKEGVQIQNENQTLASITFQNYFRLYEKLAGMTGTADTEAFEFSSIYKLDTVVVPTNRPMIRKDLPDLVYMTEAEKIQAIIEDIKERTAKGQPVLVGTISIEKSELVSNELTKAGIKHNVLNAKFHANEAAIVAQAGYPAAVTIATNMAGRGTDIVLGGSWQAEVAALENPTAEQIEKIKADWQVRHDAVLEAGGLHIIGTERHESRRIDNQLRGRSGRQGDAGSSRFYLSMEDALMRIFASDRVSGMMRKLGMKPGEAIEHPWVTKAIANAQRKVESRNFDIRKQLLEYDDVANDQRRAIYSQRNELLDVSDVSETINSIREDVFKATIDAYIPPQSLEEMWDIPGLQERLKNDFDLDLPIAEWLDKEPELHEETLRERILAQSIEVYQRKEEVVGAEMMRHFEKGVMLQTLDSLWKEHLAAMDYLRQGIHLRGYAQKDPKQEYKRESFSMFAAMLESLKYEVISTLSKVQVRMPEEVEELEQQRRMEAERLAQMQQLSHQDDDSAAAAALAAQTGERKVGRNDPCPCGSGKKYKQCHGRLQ

SMILES | Percent Effect [1] | Percent Effect [2] | Percent Effect [3] | Percent Effect [4] | Percent Effect (Trypanosoma cruzi) | Percent Effect [5] | Percent Effect [6] | Percent Effect (Homo sapiens) | Percent Effect [7] | Percent Effect [8] | Percent Effect [9]
Cc1cnn(CCNCc2ccc(OCc3csc(C)n3)cc2)c1 | -7.35% | 0% | -1.8% | 8.64% | 10.2% | -1.04% | 8.54% | 11.2% | 3.83% | 11.1% | -5.91%
CCc1nc2n(n1)CC(NCc1nc(C)ccc1O)CC2 (stereo not given) | -5.74% | 7.89% | 1.61% | 1.6% | 5.16% | -2.37% | 5.85% | -1.01% | 0% | 10.4% | -1.98%
Cc1cccnc1CN1CCC(c2nnc(Cn3cccn3)n2C)CC1 | -4.04% | 1.39% | 0.385% | -7.79% | -3.98% | 2.21% | 8.95% | -6.28% | 3.16% | 10.3% | -2.58%
CC(C)NS(=O)(=O)c1cc(C(=O)O)cc(-c2ccc(CN(C)C)cc2)c1 | -8.02% | 0% | 5.48% | -7.27% | -3.81% | -0.248% | 13.7% | 0.283% | 0% | 1.24% | -4.61%
Cc1c(C(=O)NC(C)C(C)C)nnn1-c1cccc2c1CCN(C)C2 (stereo not given) | -4.44% | 10.5% | -6.99% | 3.62% | 1.85% | -17.8% | 7.19% | 3.15% | 3.19% | 0% | -11.2%
CCN1CC(C(=O)NC(C)(C)CNC(=O)OC(C)(C)C)CC1=O (stereo not given) | -5.66% | 8.11% | -1.21% | 20.7% | -1.66% | 4.22% | 7.47% | -16.6% | 4.3% | 8.64% | -4.86%
COC(=O)C(NC(=O)c1ccco1)c1cc(F)ccc1F (stereo not given) | -3.29% | 5.2% | 19.7% | 11.4% | 6.93% | -0.712% | 9.46% | -16.9% | 1.94% | 14.6% | -8.66%
O=C(CS(=O)(=O)CC1CCCCC1)NC1CCCCNC1=O (stereo not given) | -5.08% | 2.6% | -1.46% | 5.38% | 4.49% | -6.05% | -2.7% | -1.34% | 0% | 9.76% | 83.8%
CC(C)c1nccn1C1CCCN(C(=O)c2ccc3[nH]nnc3c2)C1 (stereo not given) | -8.55% | 7.79% | -5.52% | -4.53% | 9.89% | -1.05% | 19% | -2.41% | 4.76% | 11.8% | -22.9%
COc1cccc(CN(C)S(=O)(=O)N2CCOCC2)c1 | -1.1% | 13.2% | 1.96% | -0.478% | 2.63% | -10.7% | 22.1% | 23.5% | 5.32% | 18.2% | -6.9%
CN(C)CCOCC1CN(C(=O)[C@H]2CCCO2)Cc2ccnn2C1 (stereo not given in full) | -0.666% | 0% | -0.823% | 5.06% | -1.35% | -46.1% | 2.91% | -2.46% | 1.04% | -55% | 3.03%
Cc1nn(C)c(C)c1C1CCCN1Cc1nc(-c2ccco2)oc1C (stereo not given) | -4.35% | 18.9% | -4.34% | -6.83% | -1.76% | 3.14% | 11.3% | 18.9% | 8.91% | 13.4% | -8.93%
CN(C)C(=O)CN1C[C@@H]2CC[C@H](C1)N(Cc1cccc(Cl)c1Cl)C2 | 6.03% | 2.74% | 1.3% | -0.255% | 2.58% | -19.6% | 22.5% | 14% | 10.4% | 25.9% | 0.27%
CC(C)(C)c1nnc(CN2CCCC(c3cc(C(N)=O)[nH]n3)C2)o1 (stereo not given) | -6.11% | 10.8% | -2.58% | -2.88% | -7.08% | -10% | 3.78% | 9% | -2.46% | -1.24% | -5.5%
Cc1nc[nH]c1CN(C)CC1CCCN(CCc2ccc(Cl)cc2)C1 (stereo not given) | 0.978% | -5.48% | 4.19% | 6.4% | 4.11% | 10.4% | 5.32% | 61.3% | 9.68% | 2.5% | -4.79%
CCc1ccc(C(=O)NC2CCN(c3cnn(C)c3)C2=O)o1 (stereo not given) | -6.02% | 2.7% | -5.86% | 6.69% | 8.11% | -0.744% | 8.84% | -0.708% | 3.23% | 11.1% | -7.33%
CNc1cc(N2CCCC2CNCc2ccccn2)ncn1 (stereo not given) | -1.73% | 13.5% | -11.7% | -3.49% | -2.93% | -2.08% | 16% | 24.8% | 11.9% | 11% | 26.6%
Cc1nc(CNCc2c(C)nn(C)c2N2CCOCC2)cs1 | -2.88% | 7.89% | -0.222% | 9.92% | 3.95% | 2.68% | 5.68% | -6.91% | 4.41% | -4.88% | -3.53%
Cc1nc(CNCC2CCCN2c2cccnn2)no1 (stereo not given) | -3.3% | -13% | -11.2% | -6.04% | 8.32% | -6.53% | 15.6% | -2.13% | 9.52% | 14.1% | -23.1%
CC(C)(C)OC(=O)N1CCN(C(=O)c2sccc2C2CC2)CC1 | -1.99% | 8.86% | 5.24% | 1.31% | -2.56% | 9.25% | 6.17% | -13.8% | 3.12% | 5.06% | -5.68%

Reference: ChEMBL document CHEMBL3988442, “University of Dundee, Small-Polar-MMV Screening Library” (2021)
